Assay [1] is described as follows: qHTS assay to identify small molecule agonists of the constitutive androstane receptor (CAR) signaling pathway - cell viability counter screen (AID 1224836). Also: nearly all actives have a fitted effect of over 45% in size. Also: potency is read from the fitted curve at half-maximal effect. In a few lines:
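Multiplexed viability check: HepG2-CYP2B6-hCAR cells, 15-point compound dosing, 0.75 uM PK11195 final, 23 h at 37 C, CellTiter-Fluor fluorescence.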

Assay [2] in a line: qHTS assay to identify small molecule antagonists of the constitutive androstane receptor (CAR) signaling pathway - cell viability counter screen (AID 1224837). Also: nearly all actives have a fitted effect of over 45% in size. Also: potency is read from the fitted curve at half-maximal effect. In a few lines:
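Fluorescence from CellTiter-Fluor served as the viability signal. Human hepatoma HepG2 cells stably bearing hCAR and CYP2B6-2.2kb received compound plus CITCO (50 nM final) for 23 hr.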

Assay [3] can be described thus: qHTS assay to identify small molecule antagonists of the estrogen related receptor signaling pathway with the pleiotropic PPARgamma coactivator (PGC) from Tox21 10K library - cell viability counter screen (AID 1224840; active = well fitted cell-killing curve with a large enough effect in the repeat runs, not every such curve was filed as active; also: nearly all actives have a fitted effect of over 40% in size; also: potency is read from the fitted curve at half-maximal effect). In a few lines: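 Compounds in DMSO, alongside positive and negative controls, were pinned onto PGC/ERR cells (2,000 per well). Exposure lasted 17.5 hours at 37 C, followed by a 30-minute CellTiter-Fluor incubation and fluorescence reading.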

A short description of assay [4]: qHTS assay to identify small molecule antagonists of the estrogen related receptor signaling pathway with the pleiotropic PPARgamma coactivator (PGC) from Tox21 10K library (AID 1224841; call rule not given here; also: actives are mostly falling curves and most rising ones were filed inactive; nearly all actives have a fitted effect of over 50% in size; also: potency is read from the fitted curve at half-maximal effect). In a few lines:
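Compound exposure ran 18 hours at 37 C in PGC/ERR cells (2,000/well) that had first rested 6 hours in a 37 C/5% CO2 incubator. Luciferase activity was then detected with One-Glo after a 30-minute room-temperature step.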

The target in assay [5] is Thyrotropin receptor (Homo sapiens) (UniProt P16473). Briefly: qHTS assay to identify small molecule agonists of the thyroid stimulating hormone receptor (TSHR) signaling pathway (AID 1224843; calls by dose curve; also: nearly all actives have a fitted effect of over 45% in size). In a few lines:
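TSHR-HEK293 cells in agonist mode, 30 min room-temperature step, then cAMP measured by competitive HTRF (cAMP-d2 with anti-cAMP cryptate) after 1 h at room temperature. Tested at 15 concentrations in triplicate.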

Assay [6] in a line: qHTS assay to identify small molecule agonists of the hypoxia (HIF-1) signaling pathway - cell viability counter screen (AID 1224844; calls by dose curve; also: nearly all actives have a fitted effect of over 50% in size; also: potency is read from the fitted curve at half-maximal effect). In a few lines:
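Luminescent ATP content (CellTiter-Glo, 30 min, room temperature) served as the viability measure in HRE-bla ME-180 cells exposed to compounds for 17 hrs in low-serum medium (0.5% dialyzed FBS).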

The nature of assay [7]: qHTS assay to identify small molecule agonists of the hypoxia (HIF-1) signaling pathway (AID 1224846; active = well fitted activation curve with a large enough effect in the signal ratio in the repeat runs, not every such curve was filed as active; the % refers to the signal ratio). In a few lines:
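Measured by blue/green FRET after loading CCF4-AM: beta-lactamase expressed from a hypoxia response element in ME-180 cells. Test agents were delivered in DMSO and left 17 hrs; cells had been plated 5 hrs earlier in low-serum (0.5% dialyzed FBS) medium.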

Assay [8] in a line: qHTS assay to identify small molecule antagonists of the estrogen related receptor (ERR) signaling pathway from Tox21 library (AID 1224848). Also: nearly all actives have a fitted effect of over 50% in size. Also: potency is read from the fitted curve at half-maximal effect. In a few lines: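 ERR reporter cell line (from NTP) seeded 2,000 cells/well, rested 6 h at 37 C/5% CO2, then pin-dosed with compounds in DMSO. After 18 h at 37 C, ONE-Glo added; luminescence read after 30 min at room temperature.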
A short description of assay [9]: qHTS assay to identify small molecule agonists of the estrogen related receptor (ERR) signaling pathway from Tox21 library (AID 1224849; calls by dose curve; also: nearly all actives have a fitted effect of over 15% in size). The following applies: ERR reporter cell line, ONE-Glo luciferase, 18 h; at 92.4 µM (top of the series) unless noted. In a few lines: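 We plated ERR reporter cells, waited 6 h, added compounds in DMSO by pin tool and incubated them 18 h at 37 C. ONE-Glo was then added and luminescence read after 30 min.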

The nature of assay [10]: qHTS RealTime-Glo MT Cell Viability Assay in HepG2 cells - 24 hour (AID 1224867). Also: nearly all actives have a fitted effect of over 50% in size. Also: potency is read from the fitted curve at half-maximal effect. In a few lines: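 Cell number in HepG2 cultures estimated from NanoLuc luminescence generated by metabolic reduction of a prosubstrate by living cells. The homogeneous, nonlytic format allowed repeated reads at 0, 8, 16, 24, 32 and 40 h of compound exposure.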
Assay [11] is described as follows: qHTS RealTime-Glo MT Cell Viability Assay in HEK293 cells - 32 hour (AID 1224868). Also: nearly all actives have a fitted effect of over 50% in size. Also: potency is read from the fitted curve at half-maximal effect. In a few lines: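 Homogeneous bioluminescent viability format in HEK293 cells (600 cells/well). Following 5 h at 37 C/5% CO2, 23 nL compound was pintooled; the signal was measured repeatedly during 40 h incubation.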
Assay [12] in a line: A CellTox Green Cytotoxicity Assay to monitor cytotoxicity in HEK293 cells - 0 hour (AID 1224869). Also: nearly all actives have a fitted effect of over 50% in size. In a few lines: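 Each value comes from one timepoint of a single continuous run in which HEK293 cells with CellTox Green were exposed to compound for up to 40 h at 37 C, dye fluorescence rising with cell death.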
Assay [13] has as its target Luciferin 4-monooxygenase (Photinus pyralis) (UniProt P08659). Briefly: qHTS assay to identify small molecule inhibitors of firefly luciferase (AID 1224835). Also: nearly all actives have a fitted effect of over 25% in size. Also: potency is read from the fitted curve at half-maximal effect. In a few lines:
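Biochemical qHTS: compounds run as interplate titrations against purified firefly enzyme, with D-luciferin and ATP each at its KM concentration. Light output recorded by CCD imaging.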

A short description of assay [14]: qHTS assay to identify small molecule agonists of the estrogen related receptor signaling pathway with the pleiotropic PPARgamma coactivator (PGC) from Tox21 10K library (AID 1224842). Also: nearly all actives have a fitted effect of over 15% in size. In a few lines: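 PGC/ERR reporter cell line, 2,000 cells per well, incubated 6 h at 37 C before 23 nL compound in DMSO was added. After 18 h at 37 C, One-Glo luminescence read following 30 min at room temperature.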

The nature of assay [15]: qHTS assay to identify small molecule agonists of H2AX (AID 1224845; active = well fitted activation curve with a large enough effect in the signal ratio in the repeat runs, not every such curve was filed as active; the % refers to the signal ratio; also: potency is read from the fitted curve at half-maximal effect). In a few lines: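 Wild-type CHO-K1 cells, plated overnight, exposed 3hr at 37C to 15 concentrations (0.76% DMSO final). Lysed, then HTRF anti-pH2AX (S139) cryptate and anti-H2AX-d2 antibodies, 24 hr room temperature; 665/620 nm emission read.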
The nature of assay [16]: qHTS assay to identify small molecule agonists of H2AX - cell viability counter screen (AID 1224847; calls by dose curve; also: nearly all actives have a fitted effect of over 30% in size; also: potency is read from the fitted curve at half-maximal effect). In a few lines: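 After overnight plating of 1000 CHO-K1 cells per well, a 15-concentration compound series was applied for 3 hr at 37C. Luminescence from CellTiter-Glo, read following 30 min at room temperature, reflected cell viability.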
Assay [17] has as its target Nuclear receptor subfamily 1 group I member 3 (Homo sapiens) (UniProt Q14994). Briefly: qHTS assay to identify small molecule agonists of the constitutive androstane receptor (CAR) signaling pathway (AID 1224839).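 Also: HepG2 cells stably carrying human CAR and a CYP2B6 luciferase reporter; nearly all actives have a fitted effect of over 15% in size.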 In a few lines: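 Using human hepatoma HepG2 cells engineered with hCAR and a CYP2B6-2.2kb reporter, 15-concentration compound series were incubated 24 h alongside PK11195 at 0.75 uM final, with luminescence quantified afterwards.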

Molecules are shown by their SMILES. Values without a mark were called inactive. Results filed as inconclusive are left out. Calls of active or inactive are those of the source. Unless noted, calls follow the shape of the dose curve; as a rule, active = well fitted curve in the direction sought with a large enough effect in the repeat runs; inconclusive = weak or mixed curves; inactive = no such curve, though single readings can be large; an effect the other way counts as inactive or inconclusive.
% is scaled to controls: 0 for no effect and ±100 for the full control effect.

Luciferin 4-monooxygenase (Photinus pyralis), sequence (P08659 whole entry, looked up): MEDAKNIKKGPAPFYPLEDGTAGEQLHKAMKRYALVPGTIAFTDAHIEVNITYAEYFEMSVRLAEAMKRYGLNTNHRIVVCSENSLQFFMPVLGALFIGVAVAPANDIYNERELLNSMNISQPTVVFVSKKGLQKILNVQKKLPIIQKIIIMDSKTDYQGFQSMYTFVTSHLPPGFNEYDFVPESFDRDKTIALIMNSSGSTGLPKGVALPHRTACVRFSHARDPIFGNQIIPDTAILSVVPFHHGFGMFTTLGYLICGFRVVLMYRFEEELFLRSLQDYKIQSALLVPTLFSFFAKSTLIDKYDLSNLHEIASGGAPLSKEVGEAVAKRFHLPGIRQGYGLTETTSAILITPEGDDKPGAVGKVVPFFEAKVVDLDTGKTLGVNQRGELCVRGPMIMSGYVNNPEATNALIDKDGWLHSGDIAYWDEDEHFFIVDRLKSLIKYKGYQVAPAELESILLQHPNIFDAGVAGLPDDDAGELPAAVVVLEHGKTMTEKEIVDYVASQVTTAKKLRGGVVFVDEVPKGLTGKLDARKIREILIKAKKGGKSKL
Nuclear receptor subfamily 1 group I member 3 (Homo sapiens), sequence (Q14994 whole entry, looked up): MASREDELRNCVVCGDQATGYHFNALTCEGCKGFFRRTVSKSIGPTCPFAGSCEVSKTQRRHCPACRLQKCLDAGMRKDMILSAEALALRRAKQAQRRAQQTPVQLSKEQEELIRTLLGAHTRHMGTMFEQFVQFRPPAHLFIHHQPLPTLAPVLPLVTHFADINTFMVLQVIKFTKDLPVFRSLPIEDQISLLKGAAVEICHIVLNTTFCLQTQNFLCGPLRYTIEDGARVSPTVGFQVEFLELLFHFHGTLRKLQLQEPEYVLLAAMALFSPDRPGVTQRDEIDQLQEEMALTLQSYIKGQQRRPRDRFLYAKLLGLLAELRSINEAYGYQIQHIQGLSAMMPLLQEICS
Thyrotropin receptor (Homo sapiens), sequence (P16473 whole entry, looked up): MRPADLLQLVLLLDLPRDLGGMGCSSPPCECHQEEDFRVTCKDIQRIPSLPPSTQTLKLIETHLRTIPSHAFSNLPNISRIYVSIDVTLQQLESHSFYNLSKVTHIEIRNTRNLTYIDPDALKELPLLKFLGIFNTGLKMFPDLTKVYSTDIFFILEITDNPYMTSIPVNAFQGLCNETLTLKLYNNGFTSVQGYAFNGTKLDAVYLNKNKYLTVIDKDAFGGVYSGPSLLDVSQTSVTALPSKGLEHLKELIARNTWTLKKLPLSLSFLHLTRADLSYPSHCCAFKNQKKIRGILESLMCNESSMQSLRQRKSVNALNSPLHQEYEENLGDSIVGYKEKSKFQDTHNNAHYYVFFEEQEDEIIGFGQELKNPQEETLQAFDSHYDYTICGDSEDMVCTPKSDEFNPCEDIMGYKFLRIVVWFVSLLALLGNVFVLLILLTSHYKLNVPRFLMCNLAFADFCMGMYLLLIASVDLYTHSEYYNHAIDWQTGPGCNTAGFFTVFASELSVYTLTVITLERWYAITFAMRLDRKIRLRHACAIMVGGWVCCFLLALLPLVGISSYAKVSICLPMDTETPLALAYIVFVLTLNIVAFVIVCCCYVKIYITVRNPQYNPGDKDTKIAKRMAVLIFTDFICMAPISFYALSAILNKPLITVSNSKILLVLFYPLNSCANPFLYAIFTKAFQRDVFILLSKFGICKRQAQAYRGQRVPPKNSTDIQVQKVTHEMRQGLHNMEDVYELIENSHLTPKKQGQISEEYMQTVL

For `Nc1ccc(Cl)cc1[N+](=O)[O-]`, the Potency entry in assay [1], in assay [2], in assay [3], in assay [4], in assay [5] and in [6] was “inactive” each time. Further, the Potency result in assay [8], in [10], in [11] and in assay [12] was “inactive” throughout. The result in assay [7] was inactive. Further, in [9], the activity change, positive = activation was -0.746%.

Consider `NC(=O)Cn1c(=O)cc(CCN2CCN(c3nccc4sccc34)CC2)c2ccc(F)cc21`, for which the Potency in assay [13] was 44.8 µM (active); in [4], 61.1 µM (active); in [8] it was 54.5 µM (active); in assay [11], 43.6 µM (active). Besides, the Potency entry in assay [14], in assay [6] and in assay [15] was “inactive” each time. Besides, in assay [7], the molecule was called inactive.

Consider `O=C(CCC1CCN(Cc2ccccc2)CC1)c1ccc2c(c1)NCCCC2`, for which the Potency result in assay [13], in [1], in [2], in assay [3], in assay [14] and in assay [5] was “inactive” each time. Also, the Potency result in assay [6], in [15], in [16], in [10] and in [12] was “inactive” in each case. For the same molecule, the Potency in assay [4] was 18.8 µM (active); in [8], 18.8 µM (active); in assay [11], 8.49 µM (active).

Take `CCCCC(=O)O[C@]1(C(=O)CO)[C@@H](C)C[C@H]2[C@@H]3CCC4=CC(=O)C=C[C@]4(C)[C@@]3(F)[C@@H](O)C[C@@]21C`: the Potency entry in assay [13], in assay [1], in assay [2], in assay [14] and in assay [12] was “inactive” throughout. The values for the Potency in assay [6], in [15] and in [8] were 34.7 µM (active), 113 µM (active) and 54.5 µM (active), respectively. Further, the outcome in assay [7] was inactive.

For the molecule `C[C@@H]1C[C@H]2[C@@H]3CCC4=CC(=O)C=C[C@]4(C)[C@@]3(F)[C@@H](O)C[C@]2(C)[C@@]1(O)C(=O)CO`, the Potency result in assay [1], in [2], in assay [17], in assay [3], in assay [15] and in [16] was “inactive” in each case. In addition, the Potency result in assay [10], in assay [11] and in [12] was “inactive” in each case.

For the molecule `CC[C@H](NC(=O)c1cc(F)ccc1NS(=O)(=O)c1cccc2cccnc12)c1ccccc1`, the Potency result in assay [13], in assay [1], in [2], in [14], in assay [5] and in [15] was “inactive” throughout. Further, the Potency entry in [16], in assay [11] and in assay [12] was “inactive” each time. The results for the Potency in [8] and in assay [10] were 32.5 µM (active) and 52 µM (active), respectively. Also, in assay [9], the activity change, positive = activation was -48.4%.

Regarding `O=C(CCCN1CCC(O)(c2ccc(Br)cc2)CC1)c1ccc(F)cc1`, the Potency entry in [13], in assay [1], in assay [2], in [17], in assay [3] and in assay [5] was “inactive” each time. Moreover, the Potency result in [6], in assay [15], in assay [16] and in [12] was “inactive” in each case. Further, the Potency in assay [11] is 9.52 µM (active).

As for `COc1ccc([C@@H]2Sc3ccccc3NC(=O)[C@@H]2O)cc1`, the Potency result in assay [13], in [1], in assay [2], in [17], in [3] and in [14] was “inactive” throughout. Besides, the Potency result in assay [5], in assay [6], in assay [15], in assay [10] and in [12] was “inactive” each time. For the same molecule, in [9], the activity change, positive = activation was -18.7% [at 42.5 µM].

Consider `CCC(C)(O)CCC=C(C)C` (stereo not given), for which the Potency entry in assay [13], in assay [1], in assay [2], in assay [3], in assay [5] and in assay [6] was “inactive” in each case. For the same molecule, the Potency result in assay [15], in assay [16], in assay [10], in [11] and in assay [12] was “inactive” in each case.

`CCOc1cc(N)c(Cl)cc1C(=O)NCC1CN(Cc2ccc(F)cc2)CCO1` (stereo not given): the Potency entry in assay [13], in assay [1], in assay [2], in assay [3], in assay [5] and in [15] was “inactive” throughout. Also, the Potency entry in assay [16] is “inactive”. Besides, the molecule was called inactive in assay [7]. Further, the Potency in assay [11] was 16.9 µM (active).

As to `CNC(=S)NC`, the Potency result in [13], in [1], in assay [2], in assay [17], in assay [3] and in assay [5] was “inactive” throughout. The Potency result in assay [15], in assay [16], in [10], in assay [11] and in assay [12] was “inactive” in each case. Further, in assay [6], the Potency is 11 µM (active).

In the case of `Cc1c(C(=O)NN2CCCCC2)nn(-c2ccc(Cl)cc2Cl)c1-c1ccc(Cl)cc1`, the Potency entry in assay [13], in assay [1], in assay [2], in [17], in assay [3] and in assay [5] was “inactive” in each case. Also, the Potency entry in assay [16] and in assay [10] was “inactive” each time. In [6], the Potency was 21.3 µM (active).

In the case of `COc1ccccc1N=Nc1c(S(=O)(=O)O)cc2cc(S(=O)(=O)O)cc(NC(C)=O)c2c1O`, the Potency in assay [13] is 29.8 µM (active); in assay [1] it was 25.7 µM (active); in [2] it was 25.7 µM (active); in assay [3] it was 25.7 µM (active); in assay [16] it was 42.3 µM (active). The Potency entry in [17], in assay [14], in assay [6], in [10], in [11] and in assay [12] was “inactive” each time. Moreover, the activity change, positive = activation in assay [9] is -27.5%.
